# From PubChem
# Anthrax LF inh2: inhibitors of Bacillus anthracis lethal factor protease; P15917; multiplex microsphere protease cleavage assay, LF; inhibition, % at 10 µM; actives 0.12% (n = 360,000); further: plate controls were buffer without enzyme for full effect and enzyme alone for no effect
# BoNT-A LC inh2: inhibitors of Botulinum neurotoxin A light chain protease; multiplex microsphere protease substrate cleavage, flow cytometry; inhibition, % at 10 µM; actives 0.17% (n = 360,000); further: plate controls were buffer without enzyme for full effect and enzyme alone for no effect
# BoNT F protease: BoNT F light chain protease inhibition; actives 0.22% (n = 360,000); inhibition, % at 10 µM; Multiplex microsphere protease cleavage assay, flow cytometry; in the data active means inhibition above about 35%, passing the limit was not always enough; inconclusive means no clear call, values can overlap the other calls; further: plate controls were buffer without enzyme for full effect and enzyme alone for no effect
# Bead autofluor: counter-screen for toxin protease inhibitors: compound fluorescence; actives 3.1% (n = 360,000); compound autofluorescence counterscreen, microsphere flow cytometry; hits give high values; fluorescence intensity (concentration not given with the values); in the data active means fluorescence intensity above about 16000; inconclusive means no clear call, values can overlap the other calls
# Numbers without * were called inactive; ? = inconclusive. An excerpt weighted towards active compounds, which were near 3.5% of everything screened. Unless noted, no stated cut-off is given here; in the data, active means inhibition above about 30%; inconclusive means no clear call, values can overlap the other calls; inactive means below that.
SMILES,Anthrax LF inh2,BoNT-A LC inh2,BoNT F protease,Bead autofluor
C=CCSC1=C(C#N)C2(CCCCC2)C(C#N)C(=O)N1 (stereo not given),1,?,2,19902*
N#Cc1ccccc1/C=N/Nc1nc(-c2ccccc2)c2cc(Cl)ccc2n1,-1,1,6,3917
Cc1cc(C)c2cc(C#N)c(NCCCNC(=O)CCC(=O)O)nc2c1,-2,?,2,21922*
COc1ccc(CNCC(=O)Nc2cc(OC)cc(OC)c2)cc1,0,1,-20,2915
O=C(Nc1ccccn1)N1CCOCC1,0,-3,-5,20658*
CCOC(=O)c1nnn(-c2nonc2N)c1CNC(C)C,-2,?,1,21205*
O=C(CCCc1nc(-c2ccc(Cl)cc2)no1)NC1CCCCC1,2,2,4,5031
COC(=O)c1ccc(CNC(=O)c2ccc(OC)c(S(=O)(=O)NC3CCCC3)c2)cc1,1,0,-1,4002
COc1cccc2cc(C(=O)NCCN3CCOCC3)c(=O)oc12,-6,-2,-14,2912
COCC(=O)Nc1nc2n(n1)C(c1ccccc1)CC(c1ccc(OC)cc1)N2 (stereo not given),1,0,2,11249
O=C(c1cccs1)N1CCN(CCc2ccccc2)CC1,1,-1,-3,21277*
COc1ccccc1S(=O)(=O)N(C)C[C@@H]1OCc2cnnn2CCCC(=O)N([C@H](C)CO)C[C@@H]1C,3,0,-3,3764
O=C1CC(N2CCC(c3nc4ccccc4s3)CC2)C(=O)N1Cc1ccccc1 (stereo not given),-5,-1,-2,23583*
COC(=O)C(Cc1ccccc1)NC(=S)NC(=O)c1ccccc1 (stereo not given),-1,0,4,4431
CCc1ccc(OCC2Cn3c(nc4c3c(=O)[nH]c(=O)n4C)O2)cc1 (stereo not given),-5,1,?,4085
Cc1ccc(S(=O)(=O)c2cc3c(=O)n4ccccc4nc3n(C)c2=N)cc1,-6,5,5,18992*
COc1ccc(N(CC(=O)Nc2cc(C(=O)O)ccc2C)S(=O)(=O)c2c(C)noc2C)cc1,-9,-2,-3,16981*
Cc1nn2c(c1-c1ccc(Cl)cc1)N=C(c1ccco1)CC2c1ccccc1 (stereo not given),-1,6,3,22364*
CN(C)S(=O)(=O)c1cccc(-n2sc3ccccc3c2=O)c1,-6,33*,-1,5640
Clc1ccc(/C=N/Nc2nnc(Cl)c3ccccc23)cc1,-2,0,-3,10256
O=C(Nc1cccc(C(F)(F)F)c1)N1CCN(C(=O)Nc2cccc(C(F)(F)F)c2)CC1,0,-2,-3,22460*
NC(=O)CSc1nnc([C@@H](N)Cc2c[nH]c3ccccc23)o1,5,-1,-1,10169
Cc1c(-c2cccs2)[n+](=O)c2c(n1[O-])CCCC2,-22,4,11,20042*
COc1ccc(CNCC(O)(c2ccccc2)c2ccc(Cl)cc2)cc1 (stereo not given),2,0,-14,9814
Cc1ccc(N2C(=O)C3C(C2=O)C2C=CC3C23CC3)cc1 (stereo not given),-3,?,0,19890*
SMILES,Anthrax LF inh2,BoNT-A LC inh2,BoNT F protease,Bead autofluor
COc1cc(OC)c(OC)cc1CNC(C)C(O)c1ccccc1 (stereo not given),-1,-3,-3,17763*
Cc1cc(SCC(=O)NC(=O)c2cccn2C)nc2ccccc12,4,1,1,4357
Cc1cccc2[nH]c3c(N4CCC5(CC4)OCCO5)ncnc3c12,-4,?,-2,22045*
O=C(c1ccc(F)cc1)C1CCN(S(=O)(=O)c2ccccc2)CC1,-1,-1,-2,4358
Cc1cccc(CC(=O)NCCn2c(C)cc3ccccc32)c1,-20,89*,-58,1493
CC(=O)Nc1ccc(S(=O)(=O)N2CCCN(S(=O)(=O)c3ccc(C)cc3)CC2)cc1,-2,-10,-15,27039*
CCN1C(=O)C(CC(=O)Nc2ccc(OC)cc2)N(Cc2cccs2)C1=S (stereo not given),-2,?,-4,16912*
COC(=O)C1CCN(C(=O)c2ccccc2NC(C)=O)CC1,-5,0,4,8333
COc1ccc(NS(=O)(=O)c2cccc(C(=O)NNC(=O)CNC(=O)c3cccc(C)c3)c2)cc1,-4,-1,-7,6986
CC(=O)Nc1ccc(S(=O)(=O)N2CCN(Cc3cccc([N+](=O)[O-])c3)CC2)cc1,-4,-2,0,3601
CCOC(=O)N1CCN(C(=O)C2CCC(=O)N(Cc3ccc(Cl)cc3)C2)CC1 (stereo not given),1,1,0,5099
Cc1occc1C(=O)NCCCCc1ccccc1,-1,-1,-18,5138
